Here are results for 10 compounds from article PMC7826789 (International Journal of Molecular Sciences, 2021).

Test systems include TXK; TYRO3; ULK1; ULK2; ULK3; VRK2; WEE1; WEE2; WNK1; WNK2; WNK3; WNK4.
Common to all, as to conditions: Compound Concentration (nM):1000
Experiment [1] relates to TYK2(JH1domain-catalytic).
In experiment [2] the test system is TYK2(JH2domain-pseudokinase).
The next experiment relates to T1, VEGFR2.
T1 construct: gene KDR

Another experiment has as its system T2, VPS34.
T2 construct: gene PIK3C3

Another experiment deals with T3, YANK1.
T3 construct: gene STK32A

Another experiment concerns T4, YANK2.
T4 construct: gene STK32B

In a further experiment the test system is T5, YANK3.
T5 construct: gene STK32C

The next experiment deals with T6, YES.
T6 construct: gene YES1
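Also: KINOMEscan scanMAX binding as percent activity remaining versus control; lower means stronger binding.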

Consider `CC1=C(C(=O)Nc2ccc3[nH]ncc3c2)C(c2ccc3ccccc3c2)CC(=O)N1` (centres unmarked) [GSK270822A], for which the “Percent Control” value is recorded as 91% in the experiment on TXK; 10% in [1]; 58% in [2]; 83% with TYRO3; 82% in the experiment with ULK1; 79% with ULK2. For the same compound, the “Percent Control” value was 93% with ULK3; 90% in the experiment on VEGFR2; 79% with VPS34; 36% in the experiment on VRK2; 93% with WEE1; 62% in the experiment on WEE2. The “Percent Control” value in the experiment on WNK1 is given as 92%; in the experiment on WNK2, 85%; in the experiment on WNK3, 86%; in the experiment with WNK4 it was 76%; in the experiment on YANK1, 83%; in the experiment on YANK2, 88%. Besides, the “Percent Control” value in the experiment on YANK3 is given as 96%; in the experiment on YES, 68%.
Take `NS(=O)(=O)c1ccc(N/N=C2\C(=O)Nc3ccc(-c4cnco4)cc32)cc1` [GW276655]: the “Percent Control” value in the experiment on TXK amounted to 76%; in [1], 24%; in experiment [2] it was 37%; in the experiment on TYRO3 it was 40%; with ULK1, 84%; with ULK2 it was 82%. Besides, the “Percent Control” value in the experiment with ULK3 was 40%; in the experiment with VEGFR2, 71%; in the experiment with VPS34, 92%; with VRK2 it was 89%; in the experiment on WEE1 it was 88%; in the experiment with WEE2, 72%. Besides, the “Percent Control” value was found to be 87% in the experiment on WNK1; 100% with WNK2; 56% with WNK3; 100% in the experiment with WNK4; 56% with YANK1; 100% in the experiment with YANK2. The “Percent Control” value in the experiment on YANK3 was found to be 63%; in the experiment with YES, 69%.
Take `CN1CCN(C(=O)c2ccc(NC(=O)Nc3ccc(N(C)c4ccnc(Nc5ccc(CS(C)(=O)=O)cc5)n4)cc3)cc2)CC1.Cl` [GW830263A]: the “Percent Control” value in the experiment on TXK is given as 15%; in experiment [1], 4.2%; in experiment [2] it was 6.5%; with TYRO3 it was 92%; in the experiment with ULK1 it was 79%; in the experiment on ULK2, 78%. The “Percent Control” value was 7.6% in the experiment on ULK3; 1.1% in the experiment on VEGFR2; 74% in the experiment with VPS34; 93% in the experiment on VRK2; 100% in the experiment on WEE1; 99% in the experiment on WEE2. For the same compound, the “Percent Control” value was 94% in the experiment with WNK1; 67% in the experiment on WNK2; 93% in the experiment with WNK3; 100% in the experiment on WNK4; 68% in the experiment on YANK1; 100% in the experiment with YANK2. Further, the figures for the “Percent Control” value in the experiment on YANK3 and in the experiment with YES were 100% and 96%, respectively.
Regarding `COc1cc2ncn(-c3cc(O[C@H](C)c4ccccc4Cl)c(C(N)=O)s3)c2cc1OC` [GSK237701A], the “Percent Control” value with TXK is given as 96%; in [1], 45%; in [2] it was 97%; with TYRO3, 100%; with ULK1, 92%; in the experiment on ULK2, 75%. In addition, the “Percent Control” value is 100% in the experiment on ULK3; 33% in the experiment on VEGFR2; 0.3% in the experiment with VPS34; 80% in the experiment on VRK2; 100% in the experiment on WEE1; 76% in the experiment on WEE2. Also, the “Percent Control” value turned out to be 2.9% in the experiment on WNK1; 6.1% in the experiment on WNK2; 0.8% in the experiment with WNK3; 11% in the experiment on WNK4; 91% in the experiment with YANK1; 100% with YANK2. The “Percent Control” value in the experiment on YANK3 worked out at 92%; in the experiment on YES, 87%.
With `CC1=C(C(=O)Nc2ccc3[nH]ncc3c2)C(c2ccc(Cl)c(Cl)c2)CC(=O)N1` (centres unmarked) [GSK299115A], the “Percent Control” value in the experiment on TXK was 100%; in experiment [1] it was 14%; in [2] it was 100%; in the experiment on TYRO3 it was 89%; in the experiment on ULK1 it was 81%; in the experiment with ULK2 it was 72%. Also, the “Percent Control” value with ULK3 is 87%; in the experiment on VEGFR2 it was 92%; in the experiment on VPS34, 83%; in the experiment on VRK2, 72%; with WEE1, 84%; in the experiment with WEE2, 73%. The “Percent Control” value in the experiment on WNK1 is 95%; in the experiment with WNK2 it was 100%; in the experiment on WNK3, 69%; in the experiment on WNK4, 82%; in the experiment on YANK1, 93%; in the experiment on YANK2, 82%. For the same compound, the “Percent Control” value with YANK3 is reported as 99%; in the experiment on YES, 81%.
Consider `Cl.c1ccc(Cc2nc3ccc(Nc4ncnc5ccccc45)cc3[nH]2)cc1` [GR269666A], for which the “Percent Control” value with TXK is on record as 100%; in [1] it was 100%; in experiment [2], 100%; in the experiment on TYRO3, 90%; in the experiment with ULK1 it was 67%; in the experiment on ULK2, 100%. Besides, the “Percent Control” value was 93% in the experiment on ULK3; 72% in the experiment with VEGFR2; 100% with VPS34; 100% in the experiment with VRK2; 100% in the experiment with WEE1; 100% in the experiment with WEE2. Moreover, the “Percent Control” value in the experiment on WNK1, in the experiment on WNK2, with WNK3, in the experiment with WNK4, in the experiment with YANK1 and in the experiment with YANK2 was 100% throughout. Further, the “Percent Control” value in the experiment with YANK3 and with YES was 100% throughout.
`COc1cc(C=NNc2ncnc3c2cnn3-c2ccccc2)ccc1O` [GW513184X]: the “Percent Control” value was 100% in the experiment with TXK; 47% in experiment [1]; 8% in experiment [2]; 100% in the experiment with TYRO3; 100% in the experiment on ULK1; 100% in the experiment with ULK2. The “Percent Control” value was 67% with ULK3; 95% in the experiment with VEGFR2; 100% in the experiment with VPS34; 100% in the experiment on VRK2; 96% in the experiment with WEE1; 100% in the experiment on WEE2. Moreover, the “Percent Control” value in the experiment with WNK1 came out at 97%; with WNK2 it was 100%; with WNK3 it was 100%; in the experiment with WNK4 it was 100%; with YANK1, 89%; in the experiment on YANK2, 100%. Moreover, the “Percent Control” value was determined as 100% with YANK3 and 74% in the experiment with YES.
Turning to `CN(C)CCNC(=O)Nc1ccc(N(C)c2ccnc(Nc3ccc(CS(C)(=O)=O)cc3)n2)cc1.Cl` [GW830900A], the “Percent Control” value in the experiment with TXK amounted to 61%; in experiment [1], 35%; in experiment [2], 49%; in the experiment with TYRO3, 85%; in the experiment on ULK1, 94%; in the experiment on ULK2, 97%. The “Percent Control” value with ULK3 was 80%; in the experiment with VEGFR2, 21%; in the experiment with VPS34, 77%; with VRK2, 100%; in the experiment on WEE1, 94%; in the experiment on WEE2 it was 88%. The “Percent Control” value stood at 92% in the experiment with WNK1; 64% in the experiment with WNK2; 99% with WNK3; 100% in the experiment on WNK4; 68% in the experiment with YANK1; 100% with YANK2. Further, the “Percent Control” value in the experiment with YANK3 is recorded as 100%; with YES, 77%.
On to `CCc1ccc(Oc2nccc(-c3c(-c4ccc(F)cc4)ncn3C3CCNCC3)n2)cc1` [SB-242719], for which the “Percent Control” value with TXK is 91%; in [1] it was 100%; in [2], 100%; with TYRO3 it was 62%; in the experiment on ULK1, 92%; in the experiment with ULK2 it was 77%. For the same compound, the “Percent Control” value is 92% with ULK3; 100% in the experiment on VEGFR2; 64% in the experiment on VPS34; 69% with VRK2; 100% in the experiment with WEE1; 100% with WEE2. The “Percent Control” value in the experiment on WNK1 stood at 80%; in the experiment with WNK2 it was 97%; in the experiment on WNK3, 89%; in the experiment with WNK4, 67%; in the experiment with YANK1, 8.8%; in the experiment with YANK2, 13%. The “Percent Control” value was found to be 32% in the experiment on YANK3 and 78% in the experiment with YES.
With `NS(=O)(=O)c1ccc(Nc2ncc(-c3ccccc3)o2)cc1` [GW572399X], the “Percent Control” value in the experiment with TXK turned out to be 100%; in [1], 100%; in experiment [2], 100%; with TYRO3, 100%; in the experiment on ULK1, 100%; with ULK2, 91%. The “Percent Control” value with ULK3 was 88%; in the experiment with VEGFR2 it was 22%; in the experiment with VPS34, 100%; with VRK2, 100%; with WEE1, 100%; in the experiment on WEE2, 100%. Besides, the “Percent Control” value with WNK1 was 89%; in the experiment on WNK2, 100%; in the experiment on WNK3, 100%; with WNK4, 100%; in the experiment on YANK1, 100%; in the experiment with YANK2, 100%. Also, the “Percent Control” value with YANK3 and in the experiment on YES was 100% in each case.
